Test results reported in PubChem BioAssay (Tox21).
Results filed as inconclusive are left out. Activity calls are given as the source filed them. Unless noted, the call rests on the fitted dose curve.

How the values were obtained:
[1] = Nuclear factor erythroid 2-related factor 2/antioxidant responsive element (Nrf2/ARE) small molecule agonists: qHTS cell viability counter screen in human keratinocytes (AID 1919968; active means well fitted curve in the direction sought with a large enough effect in the repeat runs; an effect the other way counts as inactive or inconclusive; further: nearly all actives have a fitted effect of over 55% in size; further: potency means the concentration at half of the fitted maximal effect)
Procedure, shortened: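 KeratinoSens cells (HaCaT keratinocytes stably carrying an ARE-luciferase reporter) were seeded at 1,500 cells/well and rested 5 h at 37 C/5% CO2. They were then exposed to compounds in DMSO for 23 h. Viability was read by CellTiter-Fluor fluorescence after 1 h.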

[2] = target: Gonadotropin-releasing hormone receptor (Homo sapiens) (UniProt P30968); assay: Human gonadotropin-releasing hormone receptor (GnRHR) small molecule agonists, calcium flux assay in GnRHR-HEK293 cells (AID 1920063); further: nearly all actives have a fitted effect of over 35% in size
Procedure, shortened: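 HEK293 cells stably expressing human GnRHR were plated 18 h at 37 °C, loaded with calcium dye 1 h at 37 °C, then given compound in agonist mode; fluorescence (Ex/Em 480/540) read kinetically for 3 min at 1 s intervals.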

[3] = target: KiSS-1 receptor (Homo sapiens) (UniProt Q969F8); assay: Human kisspeptin (KISS1R) small molecule agonists, calcium flux assay in KISS1R-HEK293 cells (AID 1920064; active means well fitted curve in the direction sought with a large enough effect in the repeat runs; an effect the other way counts as inactive or inconclusive)
Procedure, shortened: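 HEK293 cells stably expressing human KISS1R were plated 18 h at 37 °C, loaded with calcium dye for 1 h at 37 °C, then given compound by pin tool. Fluorescence (Ex/Em 480/540) was read kinetically for 3 min.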

[4] = G protein-coupled receptor (GPCR) small molecule agonists, calcium flux assay: HEK293 wild type cell line counter screen (AID 1920065)
Procedure, shortened: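 Cells were plated and cultured 18 h at 37 C/5% CO2, then loaded with calcium dye for 1 h at 37 C. Compounds in DMSO were pin-transferred in agonist mode, and fluorescence (Ex/Em 480/540) was read kinetically for 3 min at 1 s intervals.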

[5] = p53 small molecule agonists, cell-based qHTS assay with human liver microsomes (AID 1963577);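 further: p53 response element beta-lactamase reporter cells with liver microsomes plus NADPH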
Procedure, shortened: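 In this qHTS, p53 response-element beta-lactamase cells receive test compound together with a microsome/NADPH activating system (0.5 mg/mL final each) and are incubated 16 h at 37 C before LiveBLAzer fluorescence detection.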

[6] = p53 small molecule agonists, cell-based qHTS assay with rat liver microsomes (AID 1963578)
Procedure, shortened: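 Agonist mode in p53RE-bla reporter cells, with compounds co-incubated 16 h at 37 C alongside 0.5 mg/mL rat liver microsomes and 0.5 mg/mL NADPH (final), followed by a 2 h LiveBLAzer detection step.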

[7] = p53 small molecule agonists, cell-based qHTS assay with rat liver microsomes: qHTS cell viability counter screen (AID 1963580); further: nearly all actives have a fitted effect of over 45% in size
Procedure, shortened: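 p53RE-bla HCT-116 cells (4,000/well) rested 5 h at 37 C, then given Tox21 compounds in DMSO with rat liver microsomes (0.5 mg/mL final) plus NADPH (0.5 mg/mL final) for 16 h at 37 C. Viability read by CellTiter-Glo luminescence after 30 min at room temperature.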

[8] = p53 small molecule agonists, cell-based qHTS assay: qHTS cell viability counter screen (AID 1963581); further: nearly all actives have a fitted effect of over 45% in size; further: potency means the concentration at half of the fitted maximal effect
Procedure, shortened: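 p53RE-bla HCT-116 cells were exposed to compounds for 16 h at 37 C; after the beta-lactamase FRET read in the same wells, CellTiter-Glo was added and luminescence (intracellular ATP) read after 30 min at room temperature.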

[9] = p53 small molecule agonists, cell-based qHTS assay (AID 1963582; active means well fitted activation curve with a large enough effect in the signal ratio in the repeat runs, not every such curve was filed as active; the % refers to the signal ratio)
Procedure, shortened: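 p53RE-bla beta-lactamase reporter cells rested 5 h at 37 C/5% CO2, then received compounds in DMSO by pin transfer and were incubated 16 h at 37 C. LiveBLAzer B/G FRET substrate was loaded for 2 h at room temperature before fluorescence reading.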

[10] = target: 5-hydroxytryptamine receptor 2A (Homo sapiens) (UniProt P28223); assay: 5-hydroxytryptamine receptor 2A (HTR2A) small molecule antagonists, cell-based qHTS assay (AID 1963586); further: nearly all actives have a fitted effect of over 45% in size
Procedure, shortened: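 Antagonist-mode intracellular calcium assay: DOI (4 nM) added after 5 min compound pre-incubation at room temperature to dye-loaded HTR2A-CHO cells. Fluorescence followed for 3 min, sampled every second.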

[11] = target: 5-hydroxytryptamine receptor 2A (Homo sapiens) (UniProt P28223); assay: 5-hydroxytryptamine receptor 2A (HTR2A) small molecule agonists, cell-based qHTS assay (AID 1963587); further: nearly all actives have a fitted effect of over 30% in size
Procedure, shortened: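 HTR2A-CHO cells, plated 18 h at 37 C/5% CO2, dye-loaded 1 h at 37 C; compounds in DMSO added by pin tool (agonist mode). Intracellular calcium flux read as kinetic fluorescence on FDSS over 2 min at 1 s intervals.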

[12] = target: Muscarinic acetylcholine receptor M1 (Homo sapiens) (UniProt P11229); assay: Cholinergic receptor muscarinic 1 (CHRM1) small molecule antagonists, cell-based qHTS assay (AID 1963588); further: nearly all actives have a fitted effect of over 40% in size
Procedure, shortened: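 CHRM1-CHO calcium-flux assay, antagonist mode. Cells were seeded 18 h, dye-loaded 1 h at 37 C and given compound for 5 min at RT, then acetylcholine was added at 50nM. FDSS fluorescence was read 3 min; 15 concentrations, three runs.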

[13] = target: Beta-2 adrenergic receptor (Homo sapiens) (UniProt P07550); assay: Adrenergic beta2 receptor (ADRB2) small molecule antagonists, cell-based qHTS assay (AID 1963592); further: nearly all actives have a fitted effect of over 50% in size; further: potency means the concentration at half of the fitted maximal effect
Procedure, shortened: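 Cells (CHO, stable ADRB2 overexpression) incubated 18-20hr at 37C; compounds added from DMSO; agonist mix (1nM isoproterenol, 100uM IBMX, 25uM Ro-20-1724) added; 0.5hr RT; d2-cAMP and anti-cAMP-cryptate added; 1hr RT; 665/615 nm read.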

[14] = target: Beta-2 adrenergic receptor (Homo sapiens) (UniProt P07550); assay: Adrenergic beta2 receptor (ADRB2) small molecule agonists, cell-based qHTS assay (AID 1963593);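 further: CHO cells stably overexpressing human ADRB2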
Procedure, shortened: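 CHO cells stably over-expressing ADRB2 were plated overnight at 37C, then dosed with compounds plus a stimulation mix containing 100uM IBMX and 25uM Ro-20-1724 for 0.5hr at room temperature. cAMP was measured by HTRF competition, 1hr.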

[15] = target: D(2) dopamine receptor (Homo sapiens) (UniProt P14416); assay: Dopamine D2 receptor (DRD2) small molecule agonists, cell-based qHTS assay (AID 1963594); further: nearly all actives have a fitted effect of over 35% in size
Procedure, shortened: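 HEK293 cells stably expressing DRD2 were cultured 24 h at 37 C, then given Ro20-1724 (0.1 mM final) and compounds for 10 min at room temperature. NKH477 (200nM) was then added for 30 min. cAMP was read by HTRF.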

[16] = target: D(2) dopamine receptor (Homo sapiens) (UniProt P14416); assay: Dopamine D2 receptor (DRD2) small molecule antagonists, cell-based qHTS assay (AID 1963595; active means well fitted inhibition curve with a large enough effect in the signal ratio in the repeat runs, with a control signal flat; the % refers to the signal ratio; further: potency means the concentration at half of the fitted maximal effect)
Procedure, shortened: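 In this cell-based antagonist screen, compounds act for 10 min at room temperature before a 30 min challenge with 12 nM quinpirole and 200 nM NKH477. cAMP is quantified by HTRF competition in DRD2-HEK293 cells containing 0.1 mM Ro20-1724.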

[17] = p53 small molecule agonists, cell-based qHTS assay with human liver microsomes: qHTS cell viability counter screen (AID 1963579); further: nearly all actives have a fitted effect of over 45% in size; further: potency means the concentration at half of the fitted maximal effect
Procedure, shortened: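 Metabolically activated exposure: compounds, human liver microsomes and NADPH (0.5 mg/mL final apiece) were added to p53RE-bla cells seeded 5 h earlier, left 16 h at 37 C, and then assessed for viability by CellTiter-Glo luminescence.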

[18] = target: Muscarinic acetylcholine receptor M1 (Homo sapiens) (UniProt P11229); assay: Cholinergic receptor muscarinic 1 (CHRM1) small molecule agonists, cell-based qHTS assay (AID 1963589); further: nearly all actives have a fitted effect of over 35% in size
Procedure, shortened: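 CHO cells stably expressing human CHRM1, seeded 18 h at 37 C/5% CO2, dye-loaded 1 h at 37 C, then given compound in agonist mode; intracellular calcium fluorescence read kinetically at 1 s intervals. Fifteen concentrations, three independent runs.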

[19] = cAMP Responsive Elements (CRE) small molecule agonists, cell-based qHTS assay (AID 1963590)
Procedure, shortened: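 CRE-bla HEK 293T cells in DMEM with 10% dialyzed FBS, NEAA, pyruvate and 25 mM HEPES were plated 18 h at 37 C/5% CO2, then exposed to compounds in DMSO for 3 h before LiveBLAzer B/G FRET substrate addition.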

[20] = cAMP Responsive Elements (CRE) small molecule antagonists, cell-based qHTS assay (AID 1963591; active means well fitted inhibition curve with a large enough effect in the signal ratio in the repeat runs, not every such curve was filed as active; the % refers to the signal ratio)
Procedure, shortened: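 CRE-bla HEK293T cells were plated 18 h at 37 °C/5% CO2, pinned with compound in DMSO, then stimulated with NKH477 at 0.25 uM final for 3 h. LiveBLAzer B/G FRET substrate was added and plates incubated 2 h at room temperature.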

Measured: Potency

Sequence of D(2) dopamine receptor (Homo sapiens) (P14416 whole entry, looked up): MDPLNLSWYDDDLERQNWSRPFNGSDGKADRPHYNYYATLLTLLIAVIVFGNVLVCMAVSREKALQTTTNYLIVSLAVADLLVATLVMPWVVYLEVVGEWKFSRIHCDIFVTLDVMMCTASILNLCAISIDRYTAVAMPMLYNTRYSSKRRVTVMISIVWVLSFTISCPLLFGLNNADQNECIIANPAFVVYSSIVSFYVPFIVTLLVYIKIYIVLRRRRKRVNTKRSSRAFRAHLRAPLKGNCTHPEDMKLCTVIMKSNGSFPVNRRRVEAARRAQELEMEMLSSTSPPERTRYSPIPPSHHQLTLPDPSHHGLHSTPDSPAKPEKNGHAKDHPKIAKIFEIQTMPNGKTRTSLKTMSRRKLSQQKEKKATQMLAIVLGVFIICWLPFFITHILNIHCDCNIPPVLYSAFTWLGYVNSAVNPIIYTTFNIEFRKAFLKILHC
Sequence of 5-hydroxytryptamine receptor 2A (Homo sapiens) (P28223 whole entry, looked up): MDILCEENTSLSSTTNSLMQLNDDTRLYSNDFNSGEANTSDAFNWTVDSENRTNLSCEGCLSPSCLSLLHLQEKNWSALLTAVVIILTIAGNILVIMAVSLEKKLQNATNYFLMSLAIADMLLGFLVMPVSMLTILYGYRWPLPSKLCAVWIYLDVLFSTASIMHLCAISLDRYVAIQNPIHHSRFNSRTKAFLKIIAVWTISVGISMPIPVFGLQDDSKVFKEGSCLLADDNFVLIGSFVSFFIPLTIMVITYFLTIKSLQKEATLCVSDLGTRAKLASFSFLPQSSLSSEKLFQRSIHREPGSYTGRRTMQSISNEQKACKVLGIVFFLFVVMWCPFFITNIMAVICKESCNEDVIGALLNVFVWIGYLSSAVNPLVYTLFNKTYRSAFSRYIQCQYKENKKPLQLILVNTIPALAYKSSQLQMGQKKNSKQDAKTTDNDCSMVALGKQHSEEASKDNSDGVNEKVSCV
Sequence of KiSS-1 receptor (Homo sapiens) (Q969F8 whole entry, looked up): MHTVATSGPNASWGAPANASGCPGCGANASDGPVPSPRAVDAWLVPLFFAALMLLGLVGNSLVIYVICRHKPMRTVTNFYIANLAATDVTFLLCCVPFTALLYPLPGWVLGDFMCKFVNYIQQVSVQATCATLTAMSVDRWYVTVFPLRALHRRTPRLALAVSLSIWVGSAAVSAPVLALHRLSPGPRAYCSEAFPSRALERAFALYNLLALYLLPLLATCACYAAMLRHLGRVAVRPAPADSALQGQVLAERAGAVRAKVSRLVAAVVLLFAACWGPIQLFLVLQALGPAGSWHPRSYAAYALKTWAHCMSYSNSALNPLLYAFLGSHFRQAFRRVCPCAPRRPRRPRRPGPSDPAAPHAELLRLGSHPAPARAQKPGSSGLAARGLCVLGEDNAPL
Sequence of Muscarinic acetylcholine receptor M1 (Homo sapiens) (P11229 whole entry, looked up): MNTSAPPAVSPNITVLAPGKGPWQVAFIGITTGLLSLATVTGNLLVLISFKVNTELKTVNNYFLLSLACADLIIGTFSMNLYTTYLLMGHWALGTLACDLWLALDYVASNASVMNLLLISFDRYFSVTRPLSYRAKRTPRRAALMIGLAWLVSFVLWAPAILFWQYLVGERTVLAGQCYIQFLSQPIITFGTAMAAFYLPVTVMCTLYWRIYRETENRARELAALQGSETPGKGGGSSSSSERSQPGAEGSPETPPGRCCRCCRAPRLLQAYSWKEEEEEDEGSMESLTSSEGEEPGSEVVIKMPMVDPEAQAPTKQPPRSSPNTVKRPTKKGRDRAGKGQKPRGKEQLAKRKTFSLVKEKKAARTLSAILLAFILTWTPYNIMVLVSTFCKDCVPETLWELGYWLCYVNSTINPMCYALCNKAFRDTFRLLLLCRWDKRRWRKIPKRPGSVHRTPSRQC
Sequence of Beta-2 adrenergic receptor (Homo sapiens) (P07550 whole entry, looked up): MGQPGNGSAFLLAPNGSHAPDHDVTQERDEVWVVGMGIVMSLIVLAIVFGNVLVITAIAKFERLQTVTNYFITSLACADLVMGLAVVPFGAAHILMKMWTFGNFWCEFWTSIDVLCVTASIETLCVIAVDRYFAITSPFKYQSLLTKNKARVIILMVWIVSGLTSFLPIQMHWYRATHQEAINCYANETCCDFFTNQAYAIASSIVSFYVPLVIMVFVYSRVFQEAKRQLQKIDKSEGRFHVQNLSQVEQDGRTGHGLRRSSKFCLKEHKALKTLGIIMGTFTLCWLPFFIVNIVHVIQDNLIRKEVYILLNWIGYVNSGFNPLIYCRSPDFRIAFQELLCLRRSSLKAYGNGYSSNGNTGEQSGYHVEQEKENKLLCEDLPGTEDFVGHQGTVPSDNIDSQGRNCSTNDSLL
Sequence of Gonadotropin-releasing hormone receptor (Homo sapiens) (P30968 whole entry, looked up): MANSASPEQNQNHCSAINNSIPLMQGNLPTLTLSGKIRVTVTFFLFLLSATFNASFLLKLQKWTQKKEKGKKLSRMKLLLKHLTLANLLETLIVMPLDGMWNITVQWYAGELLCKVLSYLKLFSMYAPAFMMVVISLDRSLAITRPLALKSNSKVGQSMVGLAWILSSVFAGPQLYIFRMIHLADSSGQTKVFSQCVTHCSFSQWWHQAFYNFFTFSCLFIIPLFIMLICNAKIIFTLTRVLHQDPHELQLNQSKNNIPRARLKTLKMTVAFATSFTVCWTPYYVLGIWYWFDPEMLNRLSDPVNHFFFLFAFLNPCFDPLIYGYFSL

O=C(O)COc1nn(Cc2ccccc2)c2ccccc12
not listed: [17] | [18] | [19] | [20]
inactive: all other assays above

C=C(C)[C@@H]1CC=C(C)CC1
not listed: [7] | [8] | [10] | [12]
inactive: all other assays above

N#CCCCC(C#N)CCC#N (stereo unspecified)
not listed: [7] | [15]
inactive: all other assays above

CCOC(=O)CC(O)(CC(=O)OCC)C(=O)OCC
not listed: [7] | [11]
inactive: all other assays above

CC(C)(C)c1ccc(C(=O)CCCN2CCC(OC(c3ccccc3)c3ccccc3)CC2)cc1
inactive: [2] | [3] | [4] | [5] | [6] | [17] | [13] | [16]
active: [1] 6.68 µM | [8] 11.2 µM

Cc1c[nH]c(=O)[nH]c1=O
not listed: [17]
inactive: all other assays above

COc1cc(C(=O)NC2CCN(C)CC2)ccc1Nc1ncc2c(n1)N(C1CCCC1)CC(F)(F)C(=O)N2C
inactive: [2] | [3] | [4] | [5] | [6] | [11] | [13] | [14] | [15]
active: [1] 28.1 µM | [17] 16.7 µM | [16] 49.9 µM

Cc1cccc(OCC(O)CNC(C)(C)C)c1C (stereo unspecified)
active: [13] 0.0075 µM
not listed: [7] | [14] | [15]
inactive: all other assays above

CCC(C)O (stereo unspecified)
not listed: [7] | [8] | [14] | [16] | [18] | [20]
inactive: all other assays above

O=C1NC(=O)C2CC=CCC12 (stereo unspecified)
not listed: [14] | [17]
inactive: all other assays above

Oc1ccc(Cc2ccccc2)cc1
not listed: [11] | [12] | [13] | [17] | [19] | [20]
inactive: all other assays above

N#CCCOCCC#N
not listed: [7] | [14]
inactive: all other assays above

CC(C)(C)c1cc(CO)cc(C(C)(C)C)c1O
not listed: [7] | [8] | [11] | [12] | [13] | [14] | [20]
inactive: all other assays above

Cc1cc(O)c2ccccc2c1O
active: [1] 13.3 µM
not listed: [7] | [8] | [14] | [19] | [20]
inactive: all other assays above

COc1ccc(C2CNC(=O)C2)cc1OC1CCCC1 (stereo unspecified)
not listed: [11] | [13] | [17]
inactive: all other assays above

C/C=C/C=C/CO
not listed: [7] | [9] | [14] | [19]
inactive: all other assays above
